Screens deposited in PubChem by National Center for Advancing Translational Sciences (NCATS).
NPSR antagonist: neuropeptide S receptor (human) antagonism, cAMP | 220,000 compounds, 1% hits | CHO-NPSR cells, cAMP TR-FRET, antagonist mode | Potency, µM (top dose mostly 38.3 µM), for inactives: top-dose activity change, negative = inhibition, actives largely listed as inhibitors; also: nearly all actives have a fitted effect of over 50% in size
B2AR arrestin: recruits beta-arrestin to the human beta2-adrenergic receptor. P07550. beta-arrestin recruitment to beta2AR, cell-based reporter. Potency, µM (titrated, usually from 46.1 µM), without a hit: at the highest dose activation, hits mostly activators. 330,000 compounds, 0.02% hits. AID 492947;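 also: 0% = DMSO controls and full agonism = EC100 isoproterenol or metaproterenol; nearly all actives have a fitted effect of over 65% in size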
Target sequence (P07550 whole entry, looked up): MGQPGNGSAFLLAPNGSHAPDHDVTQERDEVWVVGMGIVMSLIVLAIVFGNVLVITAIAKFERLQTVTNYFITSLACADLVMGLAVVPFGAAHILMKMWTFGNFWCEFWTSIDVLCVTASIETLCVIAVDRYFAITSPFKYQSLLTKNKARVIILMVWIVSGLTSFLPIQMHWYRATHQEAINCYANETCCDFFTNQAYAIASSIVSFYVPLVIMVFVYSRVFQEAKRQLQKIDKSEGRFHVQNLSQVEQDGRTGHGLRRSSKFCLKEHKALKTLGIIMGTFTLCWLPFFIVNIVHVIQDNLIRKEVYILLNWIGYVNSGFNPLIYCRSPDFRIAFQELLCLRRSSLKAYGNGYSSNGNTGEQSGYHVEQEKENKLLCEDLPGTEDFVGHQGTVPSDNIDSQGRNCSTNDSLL
RORg inh: inhibitors of mouse ROR gamma transcriptional activity | Potency, µM (titrated, usually from 53.6 µM), without a hit: top-dose activity change, negative = inhibition, most hits filed as inhibitors | Drosophila S2 Gal4-RORgamma UAS-luciferase reporter, 20 h | AID 2551 | P51450 | 310,000 compounds, 5.4% hits; also: nearly all actives have a fitted effect of over 60% in size
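Drosophila Schneider cells stably carrying a metallothionein-driven Gal4 DBD–ROR gamma fusion and a UAS-Photinus luciferase reporter were exposed to compound for 1 hr, then induced with copper sulfate (700 uM final) for 20 hr at ambient temperature before luminescence reading.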
VP16 counter: counter-screen for ROR gamma inhibitors: Gal4-VP16 reporter. Drosophila S2 Gal4-VP16 UAS-luciferase, luminescence, 20 h. Potency, µM (series often up to 53.6 µM), without a hit: at the highest dose activity, negative = inhibition, most hits filed as inhibitors. 310,000 compounds, 3.5% hits. AID 2546;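 also: Gal4-VP16 expression switched on by copper sulfate through the metallothionein promoter; nearly all actives have a fitted effect of over 50% in size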
The depositor's hits bear a star; ? = inconclusive; . = no result shown; [ ] = remark or other dose. Sampled rows, rich in hits. Any-hit rate of the full collection: about 5.7%. Calls follow the shape of the dose curve; as a rule, active = well fitted curve in the direction sought with a large enough effect; inconclusive = small, poorly fitted or top-dose-only effect, or another doubt; inactive = no such curve, though single readings can be large; an effect the other way counts as inactive or inconclusive. Unless noted, % is scaled to controls: 0 for no effect and ±100 for the full control effect; potency is read from the fitted curve at half-maximal effect.

SMILES | NPSR antagonist | B2AR arrestin | RORg inh | VP16 counter
O=C(CC1OC(=O)c2ccccc21)Nc1cc(Cl)ccc1N1CCCC1 (stereo not drawn) | . | -0.1% | . | .
O=C(CCN1CCOCC1)NNC(=S)NC(=O)c1ccc(Br)cc1 | 1.5% | 0.1% | 11.2µM* | ?
Cc1ccc(C(=O)Nc2ccc(N3CCOCC3)nc2N2CCOCC2)cc1 | -19.1% | 0.3% | -1.0% | -12.6%
CC(C)CC(=O)NC(=S)Nc1ccc(NC(=O)c2ccco2)cc1 | -3.9% | -0.4% | 12.6µM* | -15.3%
COc1cccc(NC(=S)N/N=C2/CCCCc3ccccc32)c1 | -29.5% | -0.1% | 3.55µM* | 5.01µM*
N/C(=N/O)c1nc(N2CCCC2)nc(N2CCCC2)n1 | . | -0.2% | . | .
COc1cc(C2CC(=O)Oc3cc(C)c(Cl)cc32)cc(OC)c1OC (stereo not drawn) | . | . | ? | 3.0%
Cc1cc(NC(=O)c2ccccc2C)ccc1NC(=O)c1ccccc1Cl | . | -0.4% | 16.0% | -7.9%
CCCCN1CC(COCc2ccccc2)Oc2ccccc2S1(=O)=O (stereo not drawn) | . | -0.3% | . | .
COc1ccc(/C=N/NC(=O)c2[nH]c3ccc(Br)cc3c2-c2ccccc2)cc1 | 19.4% | -1.4% | 10µM* | 11.2µM*
N/C(Cc1ccc(Cl)cc1)=N\OC(=O)c1cccc2ccccc12 | -13.7%[46.1 µM] | -0.2% | ? | 10µM*
CC(=O)c1c(C)[nH]c(=S)c(C#N)c1-c1ccc(Cl)cc1 | 13.9%[7.67 µM] | -1.2% | ? | ?
Cc1c(CCC(=O)N2CCC[C@H]2C(=O)O)c(=O)oc2cc3oc4c(c3cc12)CCCC4 | . | 0.0% | 1.26µM* | ?
CC(=O)Nc1sc(NC(=O)c2ccco2)nc1-c1cccs1 | . | -0.2% | 10.6% | 21.5%
OCCCCNCc1ccc(OCc2ccc(Cl)cc2Cl)cc1 | ? | -0.7% | ? | -15.0%
N=c1c2c(-c3ccccc3)c(-c3ccccc3)n(Cc3ccco3)c2ncn1CCO | -28.7% | 0.1% | -9.8% | -11.6%
O=C(COc1ccc(C(=O)c2ccccc2)cc1)NC1CCCCCC1 | -19.2% | -0.3% | ? | ?
NC(=O)CCC1NC(=O)C(Cc2ccccc2)NC(=O)C(Cc2ccc(O)cc2)NC(=O)CCSSCC(C(=O)N2CCCC2C(=O)NC(CCCN=C(N)N)C(=O)NCC(N)=O)NC(=O)C(CC(N)=O)NC1=O (stereo not drawn) | . | . | 4.8% | 0.3%
COc1cccc(/C=N/NC(=O)c2ccncc2)c1OC(=O)c1ccc(Br)cc1 | . | 0.0% | 5.01µM* | 11.2µM*
CCn1ncc(/C=N\NC(=O)c2csc3ccccc23)c1C | -4.6%[46.1 µM] | -0.9% | 10µM* | ?
CCOC(=O)C1=C(C)n2c(s/c(=C/c3cccc([N+](=O)[O-])c3)c2=O)=NC1c1ccc(O)c(OC)c1 (stereo not drawn) | 7.94µM* | 0.3% | 13.7% | 24.3%
CCN(CC)CC(C)CNC(=O)CC(C(=O)N1CCc2ccccc21)n1ccnc1 (stereo not drawn) | 7.2%[46.1 µM] | -0.4% | 11.2µM* | -6.8%
CCn1c(Sc2ccc([N+](=O)[O-])cn2)nnc1-c1ccco1 | -12.1% | 0.2% | 10µM* | ?
CCOc1ccc2nc(NC(=O)c3ccoc3C)sc2c1 | ? | 0.0% | ? | 11.2µM*
CCCCCCC(=O)N=Nc1c(O)[nH]c2ccc([N+](=O)[O-])cc12 | -11.1% | -0.1% | -7.8% | -8.1%
SMILES | NPSR antagonist | B2AR arrestin | RORg inh | VP16 counter
O=C(c1csnn1)N1CCC2(CC1)CCN(c1ccccn1)CC2 | . | . | 25.6% | -10.6%
C(=C/c1nccc2c1[nH]c1ccccc12)/c1ccc2c(c1)OCO2 | -46.2% | -0.4% | 0.891µM* | -24.1%
CC(C)=C1CCC(C)CC1=O (stereo not drawn) | . | . | 7.0% | 2.3%
O=C(Cn1nc(C(F)F)cc1C(F)F)NNC(=S)Nc1ccc(Cl)cc1 | -5.4%[46.1 µM] | 0.1% | -39.2% | -3.2%
CCOC(=O)Cc1c(C)nc2c(-c3ccccc3)c[nH]n2c1=O | -11.9%[46.1 µM] | 0.0% | 7.94µM* | -7.0%[0.365 µM]
Cc1cc(C)cc(NC(=O)C[n+]2ccccc2)c1 | . | -0.4% | 5.0% | -1.8%
C/C(=N\NC(=S)NCc1ccccc1)c1ccc(Br)cc1 | -57.2% | ? | 0.282µM* | 0.501µM*
CCCCC#CC1C=CC(Oc2cc(OC)c(OC)c(OC)c2)C(COC(=O)OCC)O1 (stereo not drawn) | . | . | 31.6%[10 µM] | -5.2%[10 µM]
O=c1c2cc(Cl)ccc2[nH]c(=S)n1Cc1ccco1 | 5.5%[46.1 µM] | -0.4% | 2.24µM* | 5.62µM*
CN(C(=O)COC(=O)CNC(=O)c1ccccc1F)C1CCCCC1 | . | -0.2% | . | .
Cc1sc(N/N=C/c2ccco2)nc1-c1ccccc1 | 11.8% | 0.2% | 11.2µM* | ?
CNC(=S)/N=C(\Nc1ccc(C)cc1)c1ccccc1 | -12.6% | 0.1% | 2.51µM* | 15.8µM*
CO/N=C/c1ccc(N2CCN(C(=O)c3ccc(F)cc3)CC2)c([N+](=O)[O-])c1 | -10.5%[46.1 µM] | 0.0% | ? | 8.91µM*
Cc1[nH]n2c(=O)c3c(nc2c1-c1ccc(F)cc1)CCCC3 | 28.8% | -0.1% | -20.2% | 1.7%
S=c1[nH]cnc2scc(-c3ccc(Br)cc3)c12 | -54.6% | -1.0% | 0.501µM* | 0.631µM*
CCC(=O)NC(=S)Nc1ccc(NC(=O)c2ccco2)cc1 | -2.2% | -0.2% | -18.9% | 7.6%
Clc1ccc(-c2csc3ncnc(Cl)c23)cc1 | -12.5% | -2.2% | 11.2µM* | -28.9%
C(=C\c1ccccc1)/C=N/Nc1nncc(-c2ccccc2)n1 | 3.2% | -1.0% | 2.24µM* | 3.16µM*
O=C(Oc1ccc2ccccc2c1)c1ccco1 | 10.3%[46.1 µM] | 0.4% | 4.1% | -9.4%
CC(C)C(=O)NC(c1ccc([N+](=O)[O-])cc1)c1c(O)ccc2ccccc12 (stereo not drawn) | ? | 0.1% | ? | 12.6µM*
COc1ccc(N(C)S(=O)(=O)c2cccc(C(=O)Nc3nnc(C)s3)c2)cc1 | . | 0.0% | . | .
Cc1cccc(C(=O)NC(=S)NNC(=O)Cc2ccccc2)c1 | 5.5% | -0.8% | 10µM* | -14.5%
